Assay outcomes (PubChem BioAssay)
SSB-PriA inh: inhibitors of Klebsiella pneumoniae PriA binding to SSB C-terminal tail | AlphaScreen SSBct-PriA binding, biotinylated peptide | inhibition, % at 33 µM | hit rate 0.6% among 430,000 | AID 1272365; in the data active means inhibition mostly above about 37%, no sharp cut-off; inactive means mostly below about 20%
Mtb hypoxia inh: Mtb hypoxia fluorescent reporter inhibition | fluorescence inhibition, % (concentration not given with the values) | AID 1159583 | M. tuberculosis hypoxia-regulated fluorescent reporter, fluorescence | hit rate 0.1% among 300,000; in the data active means fluorescence inhibition mostly above about 23%, no sharp cut-off; inactive means mostly below about 17%
Sa RN4220 lethal: kills Staphylococcus aureus RN4220; S. aureus RN4220 growth, OD600, 16 h; inhibition, % (test concentration not listed); hit rate 0.33% among 330,000; AID 1259311; in the data active means inhibition above about 85%
Sa ugtP lethal: kills S. aureus RN4220 lacking UgtP. S. aureus RN4220 ugtP deletion, OD600 growth, 16 h. hit rate 0.54% among 330,000. growth inhibition, % (concentration not given with the values); in the data active means growth inhibition above about 68%
Mtb betalactam: beta-lactam sensitization of Mtb H37Rv | M. tuberculosis H37Rv growth with meropenem, percent inhibition | inhibition, % at 25 µM | hit rate 0.27% among 330,000; call rule not given here;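 further: growth measured after seven days incubation then overnight dye step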
A number is an active result; i = inactive; nt = no result shown; ! = not confirmed by another sample. An excerpt weighted towards active compounds, which were near 1% of everything screened.

SMILES	SSB-PriA inh	Mtb hypoxia inh	Sa RN4220 lethal	Sa ugtP lethal	Mtb betalactam
O=C(Nc1nc(-c2ccccn2)cs1)NC1CCCC1	130	nt	nt	nt	nt
CN(C)c1ccc(C=NN2C(=S)SC(C)(C)C2N(O)C(=O)Nc2ccc([N+](=O)[O-])cc2)cc1 (stereo not given)	45	nt	i	i	nt
O=C(c1ccccc1)c1coc2c1C(=O)c1ccccc1C2=O	i	i	i	i	i
O=C(CCn1ccc(=O)[nH]c1=O)NCCn1cnc2ccsc2c1=O	i	nt	nt	nt	nt
COC(=O)c1ccc(C(=O)N(/N=C\c2ccc(OC)cc2)c2nc3ccc(F)cc3s2)cc1	i	nt	nt	nt	nt
Cc1ccc(-c2csc3nc4cc(C(N)=O)ccc4c(=O)n23)cc1	i	i	i	i	i
NC(=O)c1ccc2c(=O)n3c(-c4cccs4)csc3nc2c1	i	i	i	88	i
CCNC(=O)c1csc(NC(=O)COc2ccc(Cl)cc2Cl)n1	i	nt	nt	nt	nt
CN1CCc2cc(C(CNC(=O)c3cccc(C(F)(F)F)c3)N3CCCC3)ccc21 (stereo not given)	i	nt	nt	nt	nt
COc1ccc(OC)c(Nc2nc(CC(=O)NCc3ccccc3OC)cs2)c1	17.0	nt	nt	nt	nt
O=C(NC(=S)NCc1ccccc1)c1ccccc1F	i	i	i	i	i
CCc1ccc(/C=C/C(=O)C2C(=O)c3ccccc3C2=O)cc1	i	i	100.2	96.6	i
OCC#CCSc1nnc(-c2cccc3ccccc23)o1	i	54	i	i	i
CC(=O)c1cccc(Oc2cc(NN3CCCCC3)c([N+](=O)[O-])cc2[N+](=O)[O-])c1	45.0	i	i	i	i
CCOc1ccc2nc(NC(=O)c3ccc(N(CC)CC)cc3)sc2c1	i	nt	nt	nt	nt
CCn1c(SCc2c(Cl)cccc2Cl)nnc1-c1nn(-c2ccccc2)ccc1=O	i	nt	i	i	i
Cc1cc(NC(=O)c2c(F)cccc2F)n(-c2nc3c(cnn3-c3cccc(C)c3C)c(=O)[nH]2)n1	52	nt	nt	nt	nt
CCn1cccc(-c2nnc(SCC(=O)c3ccc(OC)cc3)n2C)c1=O	i	nt	nt	nt	nt
Cc1ccc2sc(NCCN(C)C)nc2c1C	i	nt	nt	nt	nt
O=C(Nc1cc(-n2cccn2)ncn1)c1cc(-c2cccs2)on1	i	nt	nt	nt	nt
CC(=O)Nc1ccc(NC2=C(Cl)C(=O)c3ccccc3C2=O)cc1	i	i	i	i	nt
CC(C)[C@H](Nc1ccc(C(F)(F)F)cc1[N+](=O)[O-])C(=O)O	i	i	i	i	i
Cc1nnc(SCC2=C(C(=O)O)N3C(=O)[C@@H](NC(=O)Cn4cnnn4)[C@H]3SC2)s1	i	nt	97	100	i
Cc1cccc(-n2ccnc2SCC(=O)Nc2ccc3c(c2)OCCO3)c1C	49.0	nt	nt	nt	nt
Fc1ccc(CSc2ncnc3sc4c(c23)CCCC4)cc1	i	i	i	83	i
SMILES	SSB-PriA inh	Mtb hypoxia inh	Sa RN4220 lethal	Sa ugtP lethal	Mtb betalactam
COc1ccc(NC(=O)CSc2ncc(S(=O)(=O)c3ccc(C)cc3C)c(=O)[nH]2)cc1Cl	i	nt	nt	nt	nt
CCOC(=O)Cc1csc(NC(=O)c2c(O)c3ccccc3n(CCC(C)C)c2=O)n1	i	i	96.3	99.9	i
O=c1c2nc(N3CCOCC3)sc2c(-c2cccs2)nn1Cc1ccc(Cl)c(Cl)c1	i	nt	nt	nt	nt
CCN(Cc1ccccc1)S(=O)(=O)c1ccc(C(=O)N(CCCN(C)C)c2nc3ccc(F)cc3s2)cc1	37.0!	i	i	i	i
Cc1ccc(S(=O)(=O)Nc2nc3ccc(N)cc3s2)cc1	i	i	i	84.1	i
CC(=O)Nc1ccc(Nc2nc(-c3ccccn3)cs2)cc1	90	nt	nt	nt	nt
CC(C)(C)c1ccc(OCc2ccc(C(=O)NN=Cc3ccc(O)c(O)c3)cc2)cc1	i	i	i	94	nt
Cc1csc(C(=O)N2CCC(c3nnc(-c4ccco4)o3)CC2)c1	i	nt	nt	nt	nt
COc1ccc(C(=O)c2ccc(Br)cc2)c2ccccc12	i	i	i	i	i
Cc1cccc(CS(=O)(=O)Nc2cnn(C[C@H]3COc4ccccc4O3)c2)c1	i	nt	nt	nt	nt
O=C(C[n+]1ccccc1)N/N=C/c1cc(Br)cc(Br)c1O	nt	nt	nt	nt	i
CN(C)c1ccc(CCNC(=O)c2ccc(Cl)c(Cl)c2)cc1	i	nt	nt	nt	nt
CC1CCCN(c2ccc([N+](=O)[O-])cc2C(=O)c2ccccc2)C1 (stereo not given)	i	i	i	87.4	i
Cc1ccc2sc(NNC(=O)c3nc4ccccc4s3)nc2c1C	58	nt	nt	nt	nt
CCn1cc(C(=O)O)c(=O)c2cc(F)c(N3CCN(S(=O)(=O)c4ccc(Br)cc4)CC3)cc21	nt	nt	nt	nt	i
O=C(Nc1nc(-c2ccncc2)cs1)c1ccco1	i	nt	i	i	i
COc1ccc(-c2c[n+](CC(=O)c3ccc(Cl)cc3)c3n2CCCCC3)cc1	i	nt	nt	nt	nt
FC(F)(F)Oc1ccc(C2NCc3ccccc3-n3cccc32)cc1 (stereo not given)	i	i	i	93.6	i
O=C1NC(c2ccccn2)Nc2sc3c(c21)CCC3 (stereo not given)	81.0	i	i	i	i
Cn1cc(C(=O)NCC#CCOc2ccccc2C(N)=O)nn1	i	nt	nt	nt	nt
COc1ccc(Nc2nc3c(C)cccn3c(=O)c2/C=N\Nc2ccccc2)cc1	i	nt	nt	nt	nt
COc1cccc2sc(Nc3nc(-c4ccccn4)cs3)nc12	nt	i	99	99	i
CCCCCC(=O)c1ccc(O)c2ncccc12	130	nt	nt	nt	nt
Clc1ccc(C(Cn2ccnc2)OCc2c(Cl)cccc2Cl)c(Cl)c1 (stereo not given)	i	i	i	94.1	i
Cc1ccc(N(C(=O)Nc2ccccc2)C2=NCC(C)S2)cc1 (stereo not given)	i	i	i	87.7	i
SMILES	SSB-PriA inh	Mtb hypoxia inh	Sa RN4220 lethal	Sa ugtP lethal	Mtb betalactam
Cc1noc(C)c1C(=O)NCc1ccccc1	i	nt	i	i	i
Cc1cccc(CC(=O)NCCn2c(C)cc3ccccc32)c1	i	i	i	i	i
c1ccc(Nc2nc(-c3ccccn3)cs2)cc1	i	i	i	i	i
C=CC(=O)Nc1cccc(Oc2ccnc3[nH]ccc23)c1	i	nt	nt	nt	nt
COc1ccc(OC)c(Nc2nc(CC(=O)NCc3ccccc3Cl)cs2)c1	i	nt	nt	nt	nt
COc1ccc(OC)c(NC(=S)Nc2ncccc2C)c1	105	nt	nt	nt	nt
COc1ccc2sc(-c3ccccc3OC)c(-c3ccc(O)cc3)c2c1	i	nt	nt	nt	i
CC(C)=CCc1c2c(c3occ(-c4ccc(O)cc4)c(=O)c3c1O)C=CC(C)(C)O2	i	nt	99	100	i
CCOC(=O)C(Nc1ccc2ccccc2c1)C(=O)OCC	57.6	i	i	i	i
O=C(C[n+]1ccccc1)NN=Cc1cc(Br)cc(Br)c1O	57	i	i	i	nt
CCOCC(=O)N1CCC2(CCc3ccccc3O2)CC1	i	nt	nt	nt	nt
CN1CCN(c2cc(N3CCc4ccccc4C3)c(F)cc2[N+](=O)[O-])CC1	40.6	i	i	i	i
CN(CC(=O)Nc1ccc(OC(F)(F)F)cc1)C(=O)c1ccc(N2CCCC2=O)cc1	i	29.6	i	i	i
O=C(CSc1cccc2cccnc12)Nc1ccccc1	i	nt	nt	nt	nt
O=C(CCl)N1c2ccccc2Oc2ccc3ccccc3c21	i	i	90	99	nt
CC(C)(C)OC(=O)NN=Cc1ccc(C(=O)O)cc1	i	i	i	i	nt
CCN1CCN(Cc2ccc(NC(=O)c3cc(NC(=O)c4cc(-c5ccc(OC)cc5)n[nH]4)cc(OC)c3)cc2C(F)(F)F)CC1	i	i	i	i	i
O=C(Nc1cccc(-c2nn[nH]n2)c1)c1ccc(Br)s1	115.6	i	i	i	i
CC(C)(C)C(=O)c1sc(Nc2ccccc2)nc1N	40	i	i	i	i
Cn1cc(C(=O)Nc2ccn3nccc3c2)nn1	i	nt	nt	nt	nt
COc1ccccc1OCC(=O)Nc1cc(C)nn1-c1nc2c(cnn2-c2ccc(F)cc2)c(=O)[nH]1	i	nt	nt	nt	nt
CCOC(=O)C1CCCN(C(=O)C2CSc3ncc(C)c(=O)n3C2)C1 (stereo not given)	i	nt	nt	nt	nt
COc1ccc(S(=O)(=O)c2c(C)cc(C)n(CC(=O)NCc3ccccc3Cl)c2=O)cc1	i	nt	nt	nt	nt
